Common to all, as to test: NCI-60 one-dose screen, 48 h (100 = growth as untreated, 0 = no growth, -100 = all killed)
Common to all, as to settings: 10 µM unless noted

Test [1] concerns T-47D breast.
Test [2] relates to BT-549 breast.
Test [3] deals with MDA-MB-435 melanoma.
Test [4] relates to SW-620 colon.
Test [5] deals with MCF7 breast.
Test [6] concerns HCT-116 colon.
Test [7] relates to HCC-2998 colon.
Test [8] has as its system KM12 colon.

Molecules are shown by their SMILES. About 83,000 compounds went through this panel and 20% of them were active in at least one assay; those are over-represented in the sample as a whole.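 Values shown are percent growth following 48 h exposure of cells in 96-well plates to a single concentration of compound; below 10 was considered active.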 A number with no mark means an inactive call. Active and inactive are the calls of the source.

Growth data for 15 molecules are collected here from PubChem BioAssay (NCI).

Regarding `Fc1cc(Nc2ccc3c(OCCCN4CCOCC4)cccc3n2)ccc1Cl`, the growth in test [1] was 48.2%; in test [2], 57.9%; in test [3], 32%; in test [4], -32.2% (active); in test [5] it was 14.2%; in test [6], 3.61% (active). In addition, the growth in test [7] is -58.2% (active); in test [8], -21.8% (active).

As to `COc1ccc(/C=C2\COc3ccc(O)cc3C2=O)cc1`, the growth was 87.9% in test [1]; 87.8% in test [2]; 78.7% in test [3]; 84.6% in test [4]; 15.4% in test [5]; 77.7% in test [6]. Further, the growth is 103% in test [7] and 58% in test [8].

Turning to `COc1ccc2[nH]cc(-c3nc(-c4c[nH]c5c(Cl)nccc45)cs3)c2c1`, the growth in test [1] was 24.5%; in test [2], 51.3%; in test [3] it was 51.8%; in test [4], 1.95% (active); in test [5], 54.7%; in test [6] it was 36.4%. For the same molecule, the growth in test [7] was 68.6%; in test [8], 33.3%.

For `O=C(NC1CC(F)C1)c1cc2cccnc2n1-c1ccc(Cl)c(Cl)c1` (stereo not given), the growth in test [1] is 82.6%; in test [2], 101%; in test [3], 119%; in test [4], 98.4%; in test [5], 98.3%; in test [6] it was 94.7%. The growth was 104% in test [7] and 98.5% in test [8].

Regarding `N#Cc1c(-c2ccccc2)nc(SCC(O)CN2CCOCC2)nc1N1CCOCC1` (stereo not given), the growth is 26% in test [1]; 29.5% in test [2]; 53% in test [3]; 78.6% in test [4]; 4.99% (active) in test [5]; 57.5% in test [6]. Besides, the growth was 72.9% in test [7] and 69.1% in test [8].

Consider `Cc1ccc(S(=O)(=O)N2CCC(=O)c3ccccc32)cc1`, for which the growth in test [1] is 78.7%; in test [2], 65.6%; in test [3], 6.12% (active); in test [4], 44.7%; in test [5], 40.5%; in test [6], 59.4%. The growth in test [7] is 83.8%; in test [8] it was 33.5%.

Consider `CCn1cc(CNc2ccc(C(=O)Nc3cc4cc(OC)c(OC)cc4c(C)n3)cc2)cn1`, for which the growth is -3.23% (active) in test [1]; 24.6% in test [2]; 10.5% in test [3]; 75.3% in test [4]; 46.6% in test [5]; 46.8% in test [6]. In addition, the growth in test [7] was 87.8%; in test [8], 33.3%.

As for `COc1cccc(Nc2ncnc3cc(NC(=O)CCl)ccc23)c1`, the growth in test [1] was -32.6% (active); in test [2], -28.7% (active); in test [3], -82% (active); in test [4] it was -73.6% (active); in test [5], -8.63% (active); in test [6] it was -53.8% (active). Also, the growth in test [7] is 23%; in test [8] it was -68.5% (active).

As for `C/C(Cc1ccc(Cl)cc1)=C(\c1ccc(OCCCN(C)C)cc1)c1ccc(OC(=O)Cc2ccccc2)cc1`, the growth is 71.3% in test [1]; 117% in test [2]; 107% in test [3]; 108% in test [4]; 57.9% in test [5]; 104% in test [6]. Moreover, the growth in test [7] is 107%; in test [8], 94.7%.

Consider `C[C@@H]1O[C@@H](O[C@@H]2C[C@H](c3ccc4c(c3O)C(=O)C3=C(C4=O)[C@@]4(O)C(=O)C[C@](C)(O)C[C@@]4(O)C=C3)O[C@H](C)[C@H]2O)CC[C@@H]1O[C@H]1C[C@@H](O)[C@H](O)[C@@H](C)O1`, for which the growth in test [1] was 78.7%; in test [2], 100%; in test [3] it was 106%; in test [4], 94.4%; in test [5], 86.4%; in test [6], 91.1%. Further, the growth is 103% in test [7] and 101% in test [8].

In the case of `O=C1c2cccc3cccc(c23)C(=O)N1C/C=C/c1ccc2c3c(cccc13)C(=O)N(CCO)C2=O`, the growth in test [1] was 76.7%; in test [2], 40.3%; in test [3], 94.4%; in test [4], 81.8%; in test [5] it was 80.1%; in test [6], 76%. Besides, the figures for the growth in test [7] and in test [8] were 85.7% and 76.2%, respectively.

As for `CCOc1c(OC)cc2c(c1O)C(=O)N[C@@H]1[C@@H](O)[C@@H](O)[C@H](O)C[C@@H]21`, the growth in test [1] is 92.8%; in test [2] it was 99.6%; in test [3] it was 108%; in test [4], 107%; in test [5], 92.1%; in test [6], 104%. Besides, the values for the growth in test [7] and in test [8] were 102% and 104%, respectively.

Consider `Cc1ccc(Cl)cc1NC(=O)c1sc2nc3c(cc2c1N)C(=O)CCC3`, for which the growth in test [1] was 82.9%; in test [2], 93.5%; in test [3], -3.04% (active); in test [4] it was 36.5%; in test [5] it was 35.6%; in test [6], 68%. The growth is 74.9% in test [7] and 37% in test [8].

With `O=C(CC(=O)Nc1cccc(C(=O)O)c1)Nc1cccc(C(=O)O)c1`, the growth was 92.4% in test [1]; 98.8% in test [2]; 87.4% in test [3]; 90% in test [4]; 101% in test [5]; 94.3% in test [6]. In addition, the figures for the growth in test [7] and in test [8] were 102% and 112%, respectively.

As to `O=C(N/N=C\c1cccc([N+](=O)[O-])c1)N/N=C/c1cccc([N+](=O)[O-])c1`, the growth is 97.2% in test [1]; 108% in test [2]; 108% in test [3]; 103% in test [4]; 66.5% in test [5]; 108% in test [6]. In addition, the growth in test [7] was 109%; in test [8], 107%.
